± gives the standard deviation of the averaged measurements.
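Note: End-point A600 read in BHI broth at 37 °C with 2% DMSO, inhibition computed as (1 − OD with compound plus ceftriaxone ÷ OD with ceftriaxone only) × 100.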

This assay deals with Listeria monocytogenes 10403S. The assay is described as follows: growth inhibition relative to ceftriaxone-alone control; higher = stronger potentiation of ceftriaxone growth inhibition. The conditions noted are these: 10 µM; ceftriaxone 1 ug/ml; 12 h.
With `O=C(Cc1ccc(-c2ccc(OCCN3CCOCC3)cc2)cn1)NCc1ccccc1`, the growth inhibition was 33.6 ± 8.5%.

As to `c1ccc2c(-c3cnn4cc(-c5ccc(N6CCNCC6)cc5)cnc34)ccnc2c1`, the growth inhibition came to 24.6 ± 12%.

With `CN(C)c1cc2c(Nc3ccc4c(cnn4Cc4ccccc4)c3)ncnc2cn1`, the growth inhibition was -7.88 ± 0.099%.

`Oc1cc(O)cc(/C=C/c2ccc(O)c(O)c2)c1` [Piceatannol]: the growth inhibition amounted to 29.4 ± 16%.

`NS(=O)(=O)c1ccc(N/C=C2\C(=O)Nc3ccc4ncsc4c32)cc1`: the growth inhibition was -2.62 ± 4.2%.

Take `COc1cc2ncnc(Nc3ccc4c(cnn4Cc4ccccc4)c3)c2cc1OC`: the growth inhibition was -12.1 ± 18%.

With `CN(c1ncccc1CNc1nc(Nc2ccc3c(c2)CC(=O)N3)ncc1C(F)(F)F)S(C)(=O)=O`, the growth inhibition is 41.8 ± 28%.

As for `Nc1ncnc2occ(-c3ccc(NC(=O)Nc4cccc(C(F)(F)F)c4)cc3)c12`, the growth inhibition was -12.9 ± 3.5%.

For `CC(=O)Nc1cccc(C#Cc2cncnc2Nc2ccc(OCc3cccc(F)c3)c(Cl)c2)n1`, the growth inhibition was -0.967 ± 4.2%.

As for `c1cnn2ncc(-c3ccnc(NCCCN4CCOCC4)n3)c2c1`, the growth inhibition is -2.97 ± 0.54%.

Regarding `O=C1Nc2ccc(-c3cccnc3)cc2C1=Cc1cc(Br)c(O)c(Br)c1`, the growth inhibition was determined as 22.1 ± 2.9%.

On to `FC(F)(F)c1ccc(-c2nn3ncccc3c2-c2ccnc(Nc3ccc4c(c3)OCCO4)n2)cc1`, for which the growth inhibition was -7.04 ± 3.3%.

As for `Cn1c(=O)c(F)c(Nc2ccc(I)cc2F)c2c(=O)n(C[C@@H](O)CO)cnc21`, the growth inhibition amounted to 23 ± 13%.

On to `Cc1cc(Nc2nc(N[C@@H](C)c3ccc(F)cc3)c(C#N)cc2F)n[nH]1`, for which the growth inhibition came to 96.93 ± 0.13%.

With `COc1cccc(-c2c[nH]c3c(N/N=C/c4ccncc4)ncnc23)c1`, the growth inhibition is -10.6 ± 14%.

For the compound `Cc1cnc(NC(=O)Nc2cc(Br)c(C)cc2OC[C@@H]2CNCCO2)cn1`, the growth inhibition came out at 61.8 ± 50%.

As to `Cc1nnc(-c2cccc(-c3ccc(C(=O)NCC4CC4)cc3)c2)o1`, the growth inhibition was found to be 3.5 ± 10%.

Consider `CCCS(=O)(=O)Nc1ccc(F)c(C(=O)c2c[nH]c3ncc(-c4ccc(Cl)cc4)cc23)c1F` [Vemurafenib (PLX4032)], for which the growth inhibition is -29.7 ± 26%.

As to `CCn1c(-c2nonc2N)nc2c(C#CC(C)(C)O)ncc(OC3CCNCC3)c21`, the growth inhibition was found to be 77 ± 1.4%.

Take `CNC(=O)c1cc(Oc2ccc(NC(=O)Nc3ccc(Cl)c(C(F)(F)F)c3)cc2)ccn1` [Sorafenib (Nexavar)]: the growth inhibition stood at 98.7 ± 1.8%.

As for `CNC(=O)c1cncc(/C=C/c2ccccc2Cl)c1`, the growth inhibition is -3.04 ± 0.74%.

As for `Cn1cc(-c2ccc3ncc(Cc4ccc5ncccc5c4)n3n2)cn1`, the growth inhibition is -1.22 ± 3.1%.

On to `COc1cc(C)c(N(C)C(=O)CN(C)C)cc1Nc1nc(Nc2cccc(F)c2C(N)=O)c2cc[nH]c2n1`, for which the growth inhibition is -0.447 ± 1%.

For `O=C1Nc2ccc(I)cc2C1=Cc1cc(Br)c(O)c(Br)c1`, the growth inhibition is 36.9 ± 6%.

For `CNC(=O)c1cncc(/C=C/c2c(Cl)cccc2Cl)c1`, the growth inhibition is -4.82 ± 4.5%.

`Fc1ccc(-c2nc3n(c2-c2ccncc2)CCS3)cc1`: the growth inhibition was -8.85 ± 15%.

`COc1cc(/C=N/Nc2ncnc3c2cnn3C(C)C)ccc1O`: the growth inhibition is -1.18 ± 2.2%.

For the compound `COc1ccc(-c2ccc3c(N4CCOCC4)nc(N4C[C@@H](C)O[C@@H](C)C4)nc3n2)cc1CO`, the growth inhibition was -4.35 ± 2.4%.

Consider `Cc1ccc(NC(=O)c2ccnc(N3CCCC3)c2)cc1-c1ccc(C(=O)NCC2CC2)cc1`, for which the growth inhibition was -0.943 ± 1.3%.

`Fc1cccc(COc2ccc(Nc3ncnc4cc(-c5ccc[nH]5)sc34)cc2Cl)c1`: the growth inhibition is 7.47 ± 4%.

As to `O=C(Nc1n[nH]c2nc(-c3ccco3)ccc12)C1CC1`, the growth inhibition stood at 0.454 ± 0.64%.

On to `NC(=O)c1cccc(Nc2nccc(Nc3cccc4[nH]ncc34)n2)c1`, for which the growth inhibition worked out at 0.727 ± 1.3%.

Consider `Clc1ccc(-c2nn3ncccc3c2-c2ccnc(Nc3ccccc3)n2)cc1`, for which the growth inhibition was -7.12 ± 3.8%.

Turning to `CC[C@@H]1C(=O)N(C)c2cnc(Nc3ccc(C(=O)NC4CCN(C)CC4)cc3OC)nc2N1C1CCCC1`, the growth inhibition came out at 41.8 ± 45%.

For `CCCS(=O)(=O)Nc1ccc(F)c(C(=O)c2c[nH]c3ncc(Cl)cc23)c1F`, the growth inhibition is 24.2 ± 22%.

`Cc1cc(Nc2cc(N3CCN(C)CC3)nc(/C=C/c3ccccc3)n2)n[nH]1`: the growth inhibition turned out to be 85.7 ± 18%.

With `O=C1NC(=O)[C@@H](c2cn3c4c(cccc24)CCC3)[C@@H]1c1c[nH]c2ccccc12` [ARQ 197 (Tivantinib)], the growth inhibition was 63.3 ± 38%.

With `FC(F)(F)c1ccc(/C=C/c2nc(COc3ccc(CCCCn4ccnn4)cc3)co2)cc1` [Mubritinib (TAK 165)], the growth inhibition is 16.1 ± 6.1%.

(Values after the supplement of paper PMC5641865, “A screen for kinase inhibitors identifies antimicrobial imidazopyridine aminofurazans as specific inhibitors of the Listeria monocytogenes PASTA kinase PrkA” (The Journal of Biological Chemistry, 2017).)
